Source: PubChem BioAssay
CYP2C19 inhib: blockers of cytochrome P450 2C19 activity – biochemical, luminescence, ADME assay, primary screen | P33261 | inhibition, % at 5 µM | CYP2C19 Supersomes, luciferin-H EGE luminescence, 30 min | AID 778, 2007 | actives 21% (n = 96,000);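 active means CYP2C19 inhibition above a set limit at 5 µM in the primary screen, cut at about 50% in these data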;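 further: plate controls were negative control wells for no effect and 2.5 mM tranylcypromine positive control for full effect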
Target sequence (P33261 whole entry, looked up): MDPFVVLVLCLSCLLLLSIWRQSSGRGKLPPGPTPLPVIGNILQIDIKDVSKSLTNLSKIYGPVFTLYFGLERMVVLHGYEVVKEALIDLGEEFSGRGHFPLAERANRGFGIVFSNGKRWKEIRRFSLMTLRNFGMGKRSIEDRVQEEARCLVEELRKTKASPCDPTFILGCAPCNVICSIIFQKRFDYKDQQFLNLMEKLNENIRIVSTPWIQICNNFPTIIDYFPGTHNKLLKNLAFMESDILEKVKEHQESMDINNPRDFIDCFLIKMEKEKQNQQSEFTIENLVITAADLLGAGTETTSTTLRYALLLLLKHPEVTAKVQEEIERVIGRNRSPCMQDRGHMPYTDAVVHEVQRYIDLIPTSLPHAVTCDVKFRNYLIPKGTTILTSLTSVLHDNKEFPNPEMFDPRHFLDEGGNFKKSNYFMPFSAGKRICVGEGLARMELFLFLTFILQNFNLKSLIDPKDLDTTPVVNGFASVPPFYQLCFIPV
CYP2C9 inh: blockers of cytochrome P450 2C9 activity – biochemical, luminescence, ADME assay, primary screen; CYP2C9 Supersomes, luciferin-H conversion; inhibition, % at 5 µM; actives 20% (n = 96,000);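 active means blocking of liver enzyme CYP2C9 beyond about 50% at 5 µM, limit read from the data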
CYP2C19 activ: human CYP2C19 activators, primary screen, biochemical, luminescence. Cytochrome P450 2C19 (Homo sapiens), P33261. 96,000 tested, under 10 active. recombinant CYP2C19, luciferin-H EGE luminescence; hits give high values; 0 = fully inhibited enzyme, 1 = untreated enzyme. activation factor at 5 µM;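 active means activation factor of at least 2 at 5 µM in the primary screen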;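 further: 0 = wells with 2.5 mM tranylcypromine and 1 = vehicle-only wells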
Measles CPE: compounds protecting cells from measles virus cytopathic effect, primary screen, measles RdRp inhibitor project, single point, MLSMR library, absorbance; AID 841, 2007; actives 1.5% (n = 140,000); protection (pct of control), % at 4 µM; Measles virus-infected cells, CPE protection; in the data active means protection mostly above about 24%, no sharp cut-off; inactive means mostly below about 26%
CYP2C9 activ: human CYP2C9 activators, primary screen, biochemical, luminescence; Cytochrome P450 2C9 (Homo sapiens), P11712; recombinant CYP2C9, luciferin-H conversion; hits give high values; factor 1 = untreated enzyme, 0 = blocked; activation factor at 5 µM; actives 1.4% (n = 96,000);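 active means activation factor of 2 or more for CYP2C9 at a 5 µM dose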;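 further: 0 = sulfaphenazole-blocked wells and 1 = vehicle-only wells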
The depositor's hits bear a star; x = not tested or not shown. Hits are enriched below; roughly 22% of the tested compounds scored in any of these assays.

SMILES	CYP2C19 inhib	CYP2C9 inh	CYP2C19 activ	Measles CPE	CYP2C9 activ
Cn1c(SCC(=O)Nc2sc3c(c2C#N)CCC3)nnc1C1COc2ccccc2O1 (configuration not stated)	22	67*	0.8	26	0.3
CC(=NC(C)C)C1=C(O)CCC1=O	1	13	1	4	0.9
COc1ccc(CCN2C(=O)CS/C2=N/NC(=O)c2ccccc2F)cc1OC	x	x	x	10	x
C=C(C)CNC(=S)N/N=C(\C)c1ccc(Cl)s1	x	x	x	7	x
Cc1cccc(OCCC(=O)NCC(c2ccco2)N2CCCCC2)c1 (configuration not stated)	34	11	0.7	7	0.9
O=C(Cn1cc2c(n1)CCCC2)N1CCCc2ccccc21	28	35	0.7	14	0.6
CCn1cc(C(=O)NCCCN2CCC(C)CC2)c(=O)c2cc(S(=O)(=O)N3CCCC3)ccc21	-5	14	1	3	0.9
Cc1c(Nc2cc(N3CCCCCC3)c3nonc3c2[N+](=O)[O-])c(=O)n(-c2ccccc2)n1C	30	40	0.7	12	0.6
CCOC(=O)c1c(=O)n(O)c2ccc(C)cc2[n+]1[O-]	-15	-18	1.2	13	1.2
CCn1c(SCC(=O)Nc2nc(-c3ccc(C)cc3)cs2)nnc1-c1ccccc1	42	85*	0.6	29	0.2
CCOC(=O)C(C)(C)N(Cc1cccc(C)c1)S(=O)(=O)c1ccc(Cl)c([N+](=O)[O-])c1	x	x	x	18	x
CN(C)c1ccc(S(=O)(=O)c2ccc(Cl)cc2)cc1	20	-5	0.8	6	1.1
Cc1ccc2c(c1)NCC(C(=O)NC1CCCCC1)O2 (configuration not stated)	59*	11	0.4	22	0.9
COc1ccc(-c2nnc(SCC(=O)N3CCc4ccccc4C3)o2)cc1	78*	13	0.2	3	0.9
CCCc1c(C)c2c(C)[nH]nc2oc1=O	62*	-75	0.4	4	1.8
CSc1nc2[nH]ncc2c(=O)n1-c1ccccc1	x	x	x	6	x
O=C(Nc1nc2ccccc2s1)C1CC(=O)N(c2ccc(Cl)cc2)C1 (configuration not stated)	20	54*	0.8	12	0.5
O=C(Cn1c(N2CCN(c3ccccc3)CC2)nc2ccccc21)c1ccccc1	-12	-11	1.1	1	1.1
CCC(=O)OC1c2ccccc2C(=O)N1Cc1ccccc1 (configuration not stated)	62*	14	0.4	0	0.9
CC(=O)Nc1ccc2nc(-c3ccc(Br)o3)[nH]c2c1	x	x	x	24	x
Clc1ccc(SCc2cn3ccsc3n2)cc1	53*	-20	0.5	57*	1.2
COC(=O)c1c(CSc2ccc(C)c(C)c2)noc1C(=O)NCc1ccc(OC)cc1	65*	75*	0.3	23	0.2
O=C(NNC(=S)Nc1ccc(Cl)cc1Cl)c1ccc(N2CCOCC2)c([N+](=O)[O-])c1	x	x	x	25	x
CC(CC(=O)c1cccs1)CC(=O)c1cccs1	100*	93*	0	15	0.1
CCN(Cc1ccccc1)C(=O)c1ccccc1C	56*	1	0.4	7	1
SMILES	CYP2C19 inhib	CYP2C9 inh	CYP2C19 activ	Measles CPE	CYP2C9 activ
CSc1ccc(Cl)c(C(=O)OCC(=O)NC2CC2)c1	23	-6	0.8	9	1.1
O=C(CCc1nc2ccccc2[nH]1)Nc1ccccc1	62*	33	0.4	17	0.7
COc1ccc(OC)c(N(CC(=O)N2CCC(C)CC2)S(=O)(=O)c2ccccc2)c1	34	52*	0.7	9	0.5
CCOC(=O)C1CCCN(CC(=O)Nc2c(C(=O)OC)[nH]c3ccc(Br)cc23)C1 (configuration not stated)	52*	58*	0.5	25	0.4
N/C(Cc1ccc([N+](=O)[O-])cc1)=N\OC(=O)c1ccc2ccccc2c1	-4	-17	1	1	1.2
CC1CCCCC1NS(=O)(=O)c1ccc(-n2cnnn2)cc1 (configuration not stated)	88*	0	0.1	32	1
Oc1ccc(-c2n[nH]c(=S)n2Cc2ccco2)cc1	31	68*	0.7	25	0.3
CCOC(=O)N1CCN(C(=O)CCCn2nc(C)c3sc4ccccc4c3c2=O)CC1	5	-137	0.9	9	2.4*
Cc1ccc2c(c1)c1c3n2CCN(C(=O)C2CC2)C3CCC1 (configuration not stated)	42	50*	0.6	10	0.5
COc1ccc(/C=N/NC(=O)c2csc(-n3nc(C)cc3C(F)(F)F)n2)cc1	23	32	0.8	13	0.7
COc1ccc(CNc2oc(C)nc2C#N)cc1	x	x	x	3	x
O=C(CCCO)N/N=C/c1ccccc1[N+](=O)[O-]	x	x	x	10	x
Cc1[nH]nc2c1C(c1cc(Br)cs1)C(C#N)=C(N)O2 (configuration not stated)	x	x	x	6	x
Cc1ccc(C(=O)NC(=S)Nc2ccc(S(=O)(=O)N3CCN(C)CC3)cc2)cc1	18	26	0.8	63*	0.7
Cc1ccc2nc(C3CCN(S(=O)(=O)c4ccc5ccccc5c4)CC3)[nH]c2c1	38	-195	0.6	24	3*
COc1ccc(C(=O)Nc2ccccc2C(=O)NCCN2CCOCC2)cc1	25	29	0.8	10	0.7
CCOC(=O)c1c(NC(=O)CN(CC)CC)sc2c1CCC2	12	52*	0.9	3	0.5
CCN1C(=O)c2cccc3c(S(=O)(=O)N(C(=O)c4ccncc4)c4ccc(OC)cc4)ccc1c23	x	x	x	5	x
COc1cc(/C=N/n2nnnc2Nc2ccccc2)cc(OC)c1OC	x	x	x	5	x
CC(C)(C)OC(=O)N1CC(O)CC1C(=O)OCC(=O)c1ccccc1 (configuration not stated)	x	x	x	5	x
CN(c1ccc(C(=O)NC2CC2)cc1)S(=O)(=O)c1ccccc1	50	70*	0.5	20	0.3
COc1ccc(C)cc1NC(=O)CN(c1ccc(F)cc1)S(C)(=O)=O	31	65*	0.7	18	0.3
O=C1c2ccccc2C(=O)N1CCc1nc2ccccc2c(=O)n1CCCn1ccnc1	50	80*	0.5	9	0.2
COC(=O)c1c(NC(=O)C2C3C=CC(CC3)C2C(=O)O)sc(C)c1C (configuration not stated)	x	x	x	7	x
CC1=C(C)CC2C(=O)N(Cc3ccccc3)C(=O)C2C1 (configuration not stated)	30	18	0.7	17	0.8
C=CCN(c1ccc(C(=O)Nc2ccc(C)c(C)c2)cc1)S(C)(=O)=O	x	x	x	33	x
